Records with an inconclusive call do not appear. Activity calls are given as the source filed them. The calls were made as follows, unless noted: active = hit-call score of the fitted dose curve at least 0.9, where 1 is the maximum; inactive = score below 0.9.
Columns and labels:
[1] = molecular target: Oxysterols receptor LXR-beta (Homo sapiens) (UniProt P55055); assay: ATG_LXRb_TRANS: Attagene TRANS-FACTORIAL HepG2 Assay for human Liver X Receptor beta (LXRb) (AID 2282981; active = hit-call score of the fitted dose curve at least 0.9, where 1 is the maximum); conditions: HepG2 Attagene TRANS GAL4-LXRb reporter, mRNA
In short: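 Measures induction of a Gal4-driven reporter transcript in HepG2 cells expressing an exogenous LXRb-Gal4 fusion. Cells are exposed to compound for 24 h before RNA isolation and RT-PCR with capillary electrophoresis detection.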

[2] = molecular target: Nuclear receptor subfamily 4 group A member 2 (Homo sapiens) (UniProt P43354); assay: ATG_NURR1_TRANS: Attagene TRANS-FACTORIAL HepG2 Assay for human Nuclear Receptor Related Protein 1 (NURR1) (AID 2282985; active = hit-call score of the fitted dose curve at least 0.9, where 1 is the maximum); conditions: HepG2 Attagene TRANS reporter, mRNA readout
In short: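 Chimeric NR-Gal4 fusion activity measured in HepG2 after 24 h treatment. Reporter transcripts detected by RT-PCR and capillary electrophoresis fluorescence; positive-direction curve fitting against DMSO.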

[3] = molecular target: Nuclear respiratory factor 1 (Homo sapiens) (UniProt Q16656); assay: ATG_NRF1_CIS: Attagene CIS-FACTORIAL HepG2 Assay for human Nuclear Respiratory Factor 1 (NRF1) Orphan Gene (AID 2282987); conditions: HepG2 NRF1 cis-element reporter, Attagene multiplex; actives raise or lower the signal
In short: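 HepG2 cells transiently transfected with multiple reporter transcription units under cis-regulatory promoter control, so endogenous transcription-factor activity is read. After 24 h compound exposure, reporter mRNA quantified by RT-PCR, fluorescent labelling, HpaI digestion and capillary electrophoresis; bidirectional fitting versus DMSO.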

[4] = molecular target: Myc proto-oncogene protein (Homo sapiens) (UniProt P01106); assay: ATG_Myc_CIS: Attagene CIS-FACTORIAL HepG2 Assay for human Myelocytomatosis (Myc) Proto-Oncogene Transcription Factor (AID 2282990); conditions: HepG2, Attagene cis-reporter transcription factor activity; actives raise or lower the signal
In short: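 Multiplexed cis-reporter transcription in HepG2 cells after 24 h chemical treatment. Reporter mRNA measured by RT-PCR and capillary electrophoresis fluorescence; activity fitted bidirectionally against DMSO control.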

[5] = ATG_NF_kB_CIS: Attagene CIS-FACTORIAL HepG2 Assay for human Nuclear Factor Kappa B (NF-kB) (AID 2282991); conditions: HepG2 Attagene cis-factorial NF-kB reporter mRNA; actives raise or lower the signal
In short: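 HepG2 cells transiently transfected with multiplexed cis-element reporter units measuring endogenous transcription factor activity; reporter mRNA read 24 h after dosing by RT-PCR, fluorescent labelling, HpaI digestion and capillary electrophoresis. Bidirectional fit against DMSO baseline.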

[6] = ATG_NRF2_ARE_CIS: Attagene CIS-FACTORIAL HepG2 Assay for human Nuclear Factor Erythroid 2 Related Factor 2 (NFR2) response to Antioxidant Response Elements (ARE) (AID 2282992); conditions: HepG2 Attagene ARE/NRF2 reporter, transcription factor activity; actives raise or lower the signal
In short: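 Endogenous transcription factor activity read out as reporter transcript levels (RT-PCR plus capillary electrophoresis, fluorescence) in transiently transfected HepG2 cells. Measured at 24 h after dosing; gain or loss of signal fitted versus DMSO.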

[7] = ATG_Oct_MLP_CIS: Attagene CIS-FACTORIAL HepG2 Assay for human Octamer-Binding Transcription Factor (Oct) (AID 2282993); conditions: HepG2 Attagene cis-factorial Oct reporter, mRNA; actives raise or lower the signal
In short: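 HepG2 cells transiently transfected with cis-element-driven reporter transcription units (endogenous TF activity); 24 h compound exposure. Reporter mRNA quantified by RT-PCR, 6-FAM labelling, HpaI digestion and capillary electrophoresis; bidirectional fit versus DMSO baseline.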

[8] = molecular target: Cellular tumor antigen p53 (Homo sapiens) (UniProt P04637); assay: ATG_p53_CIS: Attagene CIS-FACTORIAL HepG2 Assay for human p53 Transcription Factor (AID 2282994); conditions: HepG2 p53 cis-element reporter, Attagene mRNA; actives raise or lower the signal
In short: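 Endogenous p53 activity read in transiently transfected HepG2 from a cis-element-driven reporter transcript after 24 h exposure. RNA reverse-transcribed, PCR-amplified, fluorescently labelled and sized by capillary electrophoresis; gain or loss fitted against DMSO baseline.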

[9] = molecular target: Hepatocyte nuclear factor 4-alpha (Homo sapiens) (UniProt P41235); assay: ATG_HNF4a_TRANS: Attagene TRANS-FACTORIAL HepG2 Assay for human Hepatocyte Nuclear Factor 4 alpha (HNF4a) (AID 2282982; active = hit-call score of the fitted dose curve at least 0.9, where 1 is the maximum); conditions: HepG2 HNF4a transactivation reporter, mRNA readout
In short: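 In this trans-factorial format, a chimeric HNF4a-GAL4 fusion drives a GAL4-UAS reporter in transfected HepG2 liver cells. After 24 h treatment, reporter mRNA induction is measured by RT-PCR with capillary electrophoresis, relative to DMSO.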

[10] = ATG_M_06_TRANS: Attagene TRANS-FACTORIAL HepG2 Assay for M06 Transcription Factor (Internal Marker) (AID 2282983; active = hit-call score of the fitted dose curve at least 0.9, where 1 is the maximum); conditions: HepG2 Attagene TRANS M06 internal marker reporter
In short: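 Multi-reporter-transfected HepG2, 24 h treatment; reporter transcripts quantified via RT-PCR, primer-extension labelling and CE. DMSO-normalized gain-of-signal fit.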

[11] = ATG_M_32_TRANS: Attagene TRANS-FACTORIAL HepG2 Assay for M32 Transcription Factor (Internal Marker) (AID 2282984; active = hit-call score of the fitted dose curve at least 0.9, where 1 is the maximum;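 also: transcript level of a background control reporter unit measured by RT-PCR and capillary electrophoresis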); conditions: HepG2 Attagene TRANS M32 internal marker reporter
In short: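 After 24 h dosing of transfected HepG2 cells, total RNA was reverse-transcribed, reporter sequences PCR-amplified, 6-FAM labelled by primer extension and HpaI-digested before capillary electrophoresis. Signal increase over DMSO was fitted.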

[12] = molecular target: Transcriptional activator Myb (Homo sapiens) (UniProt P10242); assay: ATG_Myb_CIS: Attagene CIS-FACTORIAL HepG2 Assay for human Myeloblastosis (Myb) Proto-Oncogene Transcription Factor (AID 2282986); conditions: HepG2 Attagene CIS-FACTORIAL Myb reporter transcription; actives raise or lower the signal
In short: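 HepG2 cells were transiently transfected with cis-regulated multiple reporter transcription units reflecting endogenous Myb activity, then exposed to compound for 24 hours. Reporter mRNA was measured by RT-PCR with capillary electrophoresis; bidirectional fitting versus DMSO baseline.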

[13] = ATG_NFI_CIS: Attagene CIS-FACTORIAL HepG2 Assay for human Nuclear Factor I (NFI) (AID 2282989); conditions: HepG2 cis-regulatory reporter, NFI response element transcription; actives raise or lower the signal
In short: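 Endogenous TF activity in HepG2 cells transiently transfected with cis-element-driven multiplexed reporter units, read 24 h after dosing. Reporter mRNA quantified by RT-PCR, 6-FAM labelling, HpaI digestion and capillary electrophoresis; bidirectional fit versus DMSO.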

[14] = BSK_3C_TissueFactor: BioMAP Diversity Plus: 3C Assay for Tissue Factor Biomarker Activity (AID 2282997); conditions: BioMAP 3C HUVEC, tissue factor biomarker readout; actives raise or lower the signal
In short: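 In this endothelial system, HUVEC are treated for 24 h and Tissue Factor is assessed by ELISA, normalised to DMSO.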

[15] = BSK_3C_uPAR: BioMAP Diversity Plus: 3C Assay for Urokinase-type plasminogen activator receptor (uPAR) Biomarker Activity (AID 2282998); conditions: BioMAP 3C HUVEC, uPAR biomarker ELISA; actives raise or lower the signal
In short: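 Primary human umbilical vein endothelial cells, 3C system; surface uPAR measured by ELISA 24 h after dosing. Cytotoxicity via SRB total protein in parallel cultures; bidirectional fit against DMSO.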

[16] = BSK_3C_VCAM1: BioMAP Diversity Plus: 3C Assay for Vascular cell adhesion molecule 1 (VCAM1) Biomarker Activity (AID 2282999); conditions: BioMAP 3C HUVEC, VCAM1 ELISA, cytokine-stimulated; actives raise or lower the signal
In short: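 Vascular primary endothelium (human umbilical vein) was exposed to chemicals and assayed 24 h later. VCAM-1 levels came from ELISA, with DMSO serving as baseline for bidirectional fitting.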

[17] = BSK_4H_Eotaxin3: BioMAP Diversity Plus: 4H Assay for Eotaxin 3 Biomarker Activity (AID 2283000); conditions: primary human endothelial cells (HUVEC); actives raise or lower the signal;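 also: CCL26 protein level quantified by ELISA in parallel with SRB cytotoxicity check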
In short: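 ELISA quantitation of CCL26 (Eotaxin-3) protein from chemically dosed human vascular endothelial cells at 24 h; increases and decreases both scored relative to DMSO-treated baseline.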

Measured: AC50

Sequence of Transcriptional activator Myb (Homo sapiens) (P10242 whole entry, looked up): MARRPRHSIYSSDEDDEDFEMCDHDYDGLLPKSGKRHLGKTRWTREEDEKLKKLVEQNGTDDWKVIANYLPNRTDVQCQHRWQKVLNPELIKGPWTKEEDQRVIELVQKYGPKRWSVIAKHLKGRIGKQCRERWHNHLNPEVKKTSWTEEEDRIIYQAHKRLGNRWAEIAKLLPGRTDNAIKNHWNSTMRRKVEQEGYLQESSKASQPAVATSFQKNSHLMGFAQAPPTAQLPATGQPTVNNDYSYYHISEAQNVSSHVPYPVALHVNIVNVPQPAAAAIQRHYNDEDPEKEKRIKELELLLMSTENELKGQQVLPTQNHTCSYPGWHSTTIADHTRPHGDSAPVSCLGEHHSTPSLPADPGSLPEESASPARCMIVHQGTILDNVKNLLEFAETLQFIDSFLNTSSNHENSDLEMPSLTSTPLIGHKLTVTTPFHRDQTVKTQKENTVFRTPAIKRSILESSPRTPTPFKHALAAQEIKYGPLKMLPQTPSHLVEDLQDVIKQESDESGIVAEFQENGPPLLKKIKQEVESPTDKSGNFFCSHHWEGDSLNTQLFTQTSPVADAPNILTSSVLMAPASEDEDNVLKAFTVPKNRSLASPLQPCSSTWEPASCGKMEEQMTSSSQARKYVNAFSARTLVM
Sequence of Nuclear respiratory factor 1 (Homo sapiens) (Q16656 whole entry, looked up): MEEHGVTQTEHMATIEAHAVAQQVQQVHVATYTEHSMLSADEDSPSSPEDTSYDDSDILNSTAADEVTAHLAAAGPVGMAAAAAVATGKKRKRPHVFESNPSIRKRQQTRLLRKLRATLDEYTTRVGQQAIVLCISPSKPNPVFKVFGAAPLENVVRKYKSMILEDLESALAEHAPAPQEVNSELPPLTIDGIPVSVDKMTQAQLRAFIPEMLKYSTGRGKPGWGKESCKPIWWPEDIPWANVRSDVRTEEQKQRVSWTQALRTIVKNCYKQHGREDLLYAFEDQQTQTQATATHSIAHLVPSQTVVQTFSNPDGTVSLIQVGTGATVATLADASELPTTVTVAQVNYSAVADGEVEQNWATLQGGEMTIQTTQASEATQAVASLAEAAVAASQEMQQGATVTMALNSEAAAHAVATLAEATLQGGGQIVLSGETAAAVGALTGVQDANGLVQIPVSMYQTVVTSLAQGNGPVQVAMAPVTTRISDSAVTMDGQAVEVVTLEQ
Sequence of Myc proto-oncogene protein (Homo sapiens) (P01106 whole entry, looked up): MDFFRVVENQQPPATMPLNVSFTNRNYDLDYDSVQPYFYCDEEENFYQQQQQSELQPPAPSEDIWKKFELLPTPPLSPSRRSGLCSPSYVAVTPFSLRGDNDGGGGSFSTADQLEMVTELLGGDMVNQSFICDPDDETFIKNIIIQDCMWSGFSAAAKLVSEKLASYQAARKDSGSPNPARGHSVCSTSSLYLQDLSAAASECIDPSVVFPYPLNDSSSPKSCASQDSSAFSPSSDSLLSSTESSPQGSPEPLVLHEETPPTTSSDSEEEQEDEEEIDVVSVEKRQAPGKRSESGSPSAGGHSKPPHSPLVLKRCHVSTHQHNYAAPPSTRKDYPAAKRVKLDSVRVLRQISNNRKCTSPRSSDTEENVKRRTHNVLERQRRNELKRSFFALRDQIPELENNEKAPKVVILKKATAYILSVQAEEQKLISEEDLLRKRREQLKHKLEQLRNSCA
Sequence of Hepatocyte nuclear factor 4-alpha (Homo sapiens) (P41235 whole entry, looked up, the tested form may be a part): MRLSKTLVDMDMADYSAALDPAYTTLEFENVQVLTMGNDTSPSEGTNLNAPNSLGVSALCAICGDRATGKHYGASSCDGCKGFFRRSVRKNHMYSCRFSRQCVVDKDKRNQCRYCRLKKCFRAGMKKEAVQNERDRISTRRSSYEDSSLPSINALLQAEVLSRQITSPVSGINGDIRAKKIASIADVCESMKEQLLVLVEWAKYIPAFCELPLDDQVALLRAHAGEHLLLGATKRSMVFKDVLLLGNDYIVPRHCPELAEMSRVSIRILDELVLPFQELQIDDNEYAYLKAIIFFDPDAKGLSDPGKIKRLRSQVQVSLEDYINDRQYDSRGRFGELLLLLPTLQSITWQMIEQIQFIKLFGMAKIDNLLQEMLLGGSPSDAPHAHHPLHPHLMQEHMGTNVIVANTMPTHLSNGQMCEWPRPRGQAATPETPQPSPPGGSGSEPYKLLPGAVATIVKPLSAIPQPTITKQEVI
Sequence of Cellular tumor antigen p53 (Homo sapiens) (P04637 whole entry, looked up): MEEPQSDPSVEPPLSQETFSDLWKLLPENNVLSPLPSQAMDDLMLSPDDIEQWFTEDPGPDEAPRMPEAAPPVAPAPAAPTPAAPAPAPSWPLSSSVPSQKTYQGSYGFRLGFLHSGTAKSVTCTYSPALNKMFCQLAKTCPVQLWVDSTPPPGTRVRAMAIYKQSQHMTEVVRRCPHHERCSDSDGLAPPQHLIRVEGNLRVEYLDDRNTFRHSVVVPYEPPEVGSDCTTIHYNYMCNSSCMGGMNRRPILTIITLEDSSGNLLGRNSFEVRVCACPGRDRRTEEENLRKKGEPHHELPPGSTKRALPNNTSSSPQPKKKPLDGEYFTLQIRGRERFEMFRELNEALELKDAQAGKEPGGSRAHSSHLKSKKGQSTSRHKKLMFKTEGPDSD
Sequence of Nuclear receptor subfamily 4 group A member 2 (Homo sapiens) (P43354 whole entry, looked up, the tested form may be a part): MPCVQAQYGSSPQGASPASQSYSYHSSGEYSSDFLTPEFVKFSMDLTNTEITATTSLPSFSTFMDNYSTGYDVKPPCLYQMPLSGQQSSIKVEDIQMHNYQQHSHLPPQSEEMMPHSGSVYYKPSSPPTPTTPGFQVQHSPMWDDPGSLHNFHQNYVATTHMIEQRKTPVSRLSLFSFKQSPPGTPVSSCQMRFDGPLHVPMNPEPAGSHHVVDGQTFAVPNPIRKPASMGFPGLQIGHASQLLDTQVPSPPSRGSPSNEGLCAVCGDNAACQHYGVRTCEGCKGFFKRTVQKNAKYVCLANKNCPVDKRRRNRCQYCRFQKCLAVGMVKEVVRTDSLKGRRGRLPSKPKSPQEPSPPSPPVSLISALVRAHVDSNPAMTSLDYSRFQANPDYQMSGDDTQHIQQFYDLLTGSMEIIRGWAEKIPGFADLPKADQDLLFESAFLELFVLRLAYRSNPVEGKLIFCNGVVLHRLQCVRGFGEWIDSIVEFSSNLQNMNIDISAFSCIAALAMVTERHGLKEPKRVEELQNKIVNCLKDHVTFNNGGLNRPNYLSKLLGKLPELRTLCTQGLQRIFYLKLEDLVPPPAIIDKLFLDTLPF
Sequence of Oxysterols receptor LXR-beta (Homo sapiens) (P55055 whole entry, looked up, the tested form may be a part): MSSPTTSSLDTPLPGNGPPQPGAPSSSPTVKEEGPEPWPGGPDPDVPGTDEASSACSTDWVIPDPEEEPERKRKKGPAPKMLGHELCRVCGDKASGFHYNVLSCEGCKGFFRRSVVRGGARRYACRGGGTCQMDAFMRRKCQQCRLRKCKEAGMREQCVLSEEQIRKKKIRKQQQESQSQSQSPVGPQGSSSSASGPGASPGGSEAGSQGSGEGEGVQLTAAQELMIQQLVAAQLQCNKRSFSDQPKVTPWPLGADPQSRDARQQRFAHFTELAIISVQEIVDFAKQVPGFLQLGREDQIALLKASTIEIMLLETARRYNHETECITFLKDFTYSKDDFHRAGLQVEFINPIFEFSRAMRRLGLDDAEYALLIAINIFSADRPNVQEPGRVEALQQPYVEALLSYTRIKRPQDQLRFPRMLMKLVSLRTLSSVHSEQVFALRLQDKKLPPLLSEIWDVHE

CCCCCCOC(=O)CC
inactive: [1] | [2] | [3] | [4] | [5] | [6] | [7] | [8]

CC[C@]12CCCN3CCc4c(n(c5ccccc45)[C@@](O)(C(=O)OC)C1)[C@@H]32
active: [5] 170 µM | [8] 164 µM
not listed: [1] | [2] | [14] | [15] | [16] | [17]
inactive: all other assays above

NCCNCCN
not listed: [1] | [2]
inactive: all other assays above

CC1(C)C(=O)N(Br)C(=O)N1Cl
inactive: [9] | [11] | [3] | [13] | [4] | [5] | [7] | [8]
active: [6] 100 µM

O=C(COc1ccc(Cl)cc1)N1CCN(Cc2ccc3c(c2)OCO3)CC1
active: [2] 67 µM | [6] 100 µM
not listed: [1] | [8] | [14] | [15] | [16] | [17]
inactive: all other assays above

N#Cc1nc(Cl)c(Cl)c(Cl)c1Cl
inactive: [10] | [11] | [2] | [4]
active: [9] 5.77 µM | [12] 2.71 µM | [3] 5.93 µM | [13] 6.05 µM | [5] 4.63 µM | [6] 0.885 µM | [7] 2.54 µM

CCCCCCCCCCC(CO)CCCCCCCC (stereo not drawn)
inactive: [11] | [2] | [12] | [3] | [13] | [4] | [6] | [7] | [8]

C=C(C)C(=O)OCc1ccccc1
inactive: [9] | [11] | [2] | [3] | [13] | [4] | [5] | [6] | [7]

ClCCCl
inactive: [10] | [12] | [3] | [13] | [4] | [5] | [6] | [7] | [8]

CC(=O)C(=O)O
inactive: [9] | [10] | [12] | [3] | [13] | [4] | [6] | [7] | [8]

CC1(C)OC[C@@H]2O[C@@]3(C(=O)O)OC(C)(C)O[C@H]3[C@@H]2O1
inactive: [10] | [12] | [3] | [13] | [4] | [5] | [6] | [7]

COC(C(=O)O)c1ccccc1 (stereo not drawn)
not listed: [1] | [2] | [11] | [14] | [15] | [16] | [17]
inactive: all other assays above

CNC[C@H](O)c1cccc(O)c1
not listed: [1] | [10] | [11]
inactive: all other assays above

O=S(=O)(O)NC1CCCCC1
inactive: [9] | [12] | [3] | [13] | [4] | [5] | [6] | [7]

CC(C)(C)c1n[nH]c(=S)n(N)c1=O
inactive: [9] | [12] | [3] | [13] | [4] | [5] | [6] | [7] | [8]

CC(C)[C@@H]1CC[C@@H](C)CC1=O
inactive: [9] | [12] | [3] | [13] | [4] | [6] | [7] | [8]

CC(C)(C)C(=O)c1ccccc1
not listed: [1] | [2] | [11] | [14] | [15] | [16] | [17]
inactive: all other assays above
